Results filed as inconclusive are left out. The source made the active and inactive calls. Rule for the calls: active = hit-call score of the fitted dose curve at least 0.9, where 1 is the maximum; inconclusive = response in the unintended direction; inactive = score below 0.9.
Target: hamster Adenylyl Cyclase, Adcy5 (gene 64532) (UniProt Q04400)
Test: ERF_FR_ENZ_rACFSK_Antagonist: Eurofins (ERF) Enzymatic LeadHunter Assay for hamster Adenylyl Cyclase Antagonism
Protocol: ERF_FR_ENZ_rACFSK_Antagonist is a biochemical, single-readout assay that uses extracted gene-proteins in a cell-free assay. Measurements were taken 0.16 hour after chemical dosing in a 96-well plate. See Adenylyl Cyclase Hamster Enzymatic Antagonist Assay, Cerep.ERF_FR_ENZ_rACFSK_Antagonist is an assay component calculated from the ERF_FR_ENZ_rACFSK assay. It is designed to measure enzyme activity using a type of enzyme reporter as detected by fluorescence intensity with HTRF technology.Data from the assay component ERF_FR_ENZ_rACFSK_Antagonist was analyzed at the assay endpoint, ERF_FR_ENZ_rACFSK_Antagonist, in the positive analysis fitting direction relative to DMSO as the negative control and baseline of activity. Using a type of enzyme reporter, loss-of-signal activity can be used to understand changes in binding as they relate to gene ADCY5. To generalize the intended target to other relatable targets, this assay endpoint is annotated to the gpcr intended target family, where the subfamily is adenylyl cyclase.
Hamster cells are incubated for 10 minutes at room temprature. Test Sample Requirements: Minimum for 1) Screen: 60 ul of 10 mM stock -OR- 1 mg (pre-weighed) for 10 uM final testing. 2) Dose Response: 90 ul of 10 mM stock -OR- 1 mg (pre-weighed) for a top concentration at 10 uM.

Sequence of hamster Adenylyl Cyclase, Adcy5 (gene 64532) (Q04400 whole entry, looked up): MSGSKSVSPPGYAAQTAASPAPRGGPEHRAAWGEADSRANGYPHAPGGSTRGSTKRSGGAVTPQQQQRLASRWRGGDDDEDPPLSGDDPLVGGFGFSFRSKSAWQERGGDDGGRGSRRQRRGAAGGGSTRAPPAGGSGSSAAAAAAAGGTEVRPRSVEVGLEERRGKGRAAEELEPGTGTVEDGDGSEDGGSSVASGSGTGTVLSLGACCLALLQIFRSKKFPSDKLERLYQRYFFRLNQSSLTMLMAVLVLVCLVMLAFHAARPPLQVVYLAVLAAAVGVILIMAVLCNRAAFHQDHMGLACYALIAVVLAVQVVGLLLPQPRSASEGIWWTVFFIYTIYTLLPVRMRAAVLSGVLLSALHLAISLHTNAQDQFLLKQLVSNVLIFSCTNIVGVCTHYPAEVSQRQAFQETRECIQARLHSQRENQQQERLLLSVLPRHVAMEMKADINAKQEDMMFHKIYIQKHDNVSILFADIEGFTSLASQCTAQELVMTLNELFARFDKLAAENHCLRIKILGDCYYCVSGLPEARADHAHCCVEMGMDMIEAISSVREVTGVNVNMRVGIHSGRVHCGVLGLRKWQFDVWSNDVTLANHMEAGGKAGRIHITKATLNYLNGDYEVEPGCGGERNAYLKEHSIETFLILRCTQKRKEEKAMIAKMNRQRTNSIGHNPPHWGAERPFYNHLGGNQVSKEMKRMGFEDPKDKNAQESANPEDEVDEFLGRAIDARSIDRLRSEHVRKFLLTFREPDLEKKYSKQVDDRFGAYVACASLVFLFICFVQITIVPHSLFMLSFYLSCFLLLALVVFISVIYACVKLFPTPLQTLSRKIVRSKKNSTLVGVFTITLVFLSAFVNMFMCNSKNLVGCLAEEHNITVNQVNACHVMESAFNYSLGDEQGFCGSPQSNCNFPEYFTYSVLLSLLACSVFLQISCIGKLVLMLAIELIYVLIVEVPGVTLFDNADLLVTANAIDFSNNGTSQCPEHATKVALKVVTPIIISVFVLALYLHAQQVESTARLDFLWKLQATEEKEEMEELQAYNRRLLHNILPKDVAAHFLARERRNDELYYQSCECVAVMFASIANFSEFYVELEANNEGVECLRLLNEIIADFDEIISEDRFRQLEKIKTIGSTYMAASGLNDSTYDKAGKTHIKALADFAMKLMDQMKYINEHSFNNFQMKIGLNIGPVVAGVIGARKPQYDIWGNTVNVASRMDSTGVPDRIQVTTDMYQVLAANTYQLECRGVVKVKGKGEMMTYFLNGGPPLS

| SMILES | outcome | AC50 |
| --- | --- | --- |
| COc1cc(CCC(=O)CC(=O)CCc2ccc(O)c(OC)c2)ccc1O | inactive |  |
| COc1cccc2c1C(=O)c1c(O)c3c(c(O)c1C2=O)C[C@@](O)(C(=O)CO)C[C@@H]3O[C@H]1C[C@H](N)[C@H](O)[C@H](C)O1 |  | 2600 nM (active) |
| O=C(/C=C/c1ccc(O)cc1)CC(=O)/C=C/c1ccc(O)cc1 | inactive |  |
